In the library only some 2.4% were active in any assay of this set; here they are far more common.
M1 PAM parental: M1 PAM counterscreen hit in parental CHO-K1 cells. ATP EC20, Fluo-8 calcium fluorescence; 0% at ATP EC20, 100% at ATP max. activation, % at 3 µM. 0.02% of 360,000 active. AID 602247;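 active = activation above the run cutoff, the mean activation of all test compounds plus 3 SD, cut at about 40% in these data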;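 note: peak over basal fluorescence ratio in a 140 s read after ATP addition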
CHRM1 PAM: human CHRM1 positive allosteric modulation. P11229. CHO-K1 hM1, Fluo-8 calcium fluorescence, ACh EC20; 0% = ACh EC20, 100% = maximal ACh. activation, % at 3 µM. 0.088% of 360,000 active; in the data active = activation above about 19%, passing the limit was not always enough
Target sequence (P11229 whole entry, looked up): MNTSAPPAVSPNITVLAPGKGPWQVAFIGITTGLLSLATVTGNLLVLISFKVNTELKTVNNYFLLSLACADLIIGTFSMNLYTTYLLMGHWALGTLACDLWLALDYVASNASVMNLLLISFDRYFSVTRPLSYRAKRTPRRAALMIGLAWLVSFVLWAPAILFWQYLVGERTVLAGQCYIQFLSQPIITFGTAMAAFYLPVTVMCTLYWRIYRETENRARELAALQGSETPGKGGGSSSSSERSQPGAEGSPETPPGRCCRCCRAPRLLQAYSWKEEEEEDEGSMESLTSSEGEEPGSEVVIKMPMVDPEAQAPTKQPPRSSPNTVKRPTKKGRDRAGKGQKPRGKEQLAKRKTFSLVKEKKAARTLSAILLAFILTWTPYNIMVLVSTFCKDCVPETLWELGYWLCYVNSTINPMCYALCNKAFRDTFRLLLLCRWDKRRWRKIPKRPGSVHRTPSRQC
M1 ag: agonists of human M1 muscarinic receptor; P11229; CHO-K1 hM1, Fluo-8 calcium fluorescence, agonist mode; 0% DMSO, 100% acetylcholine EC100; activation, % at 3 µM; 0.33% of 360,000 active; AID 588814;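 active = activation above the run's mean compound activation plus 3 SD, cut at about 16% in these data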;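 note: peak over basal fluorescence ratio within a 140 s kinetic read after compound addition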
M1 antag: blocks human M1 muscarinic receptor; inhibition, % at 3 µM; 1.3% of 360,000 active; AID 588852; CHO-K1 hM1, Fluo-8 calcium fluorescence, ACh EC80 antagonist;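 active = percent inhibition above its own plate's cutoff, namely the mean of that plate's compound wells plus 3 SD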;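 note: peak over basal fluorescence ratio during 140 s after agonist addition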
M1 ag parental: nonselective activator or artifact in parental CHO-K1 cells; Fluo-8 calcium fluorescence; scaled to maximal ATP response, vehicle zero; activation, % at 3 µM; 0.48% of 360,000 active; AID 602248; in the data active = activation above about 15%;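 note: untransfected CHO-K1 host cells lacking M1 receptor as counterscreen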
CHO-K1 Ca antag: M1 antagonist counterscreen hit in parental CHO-K1 cells | ATP-induced calcium, Fluo-8 fluorescence | inhibition, % at 3 µM | 0.6% of 360,000 active | AID 602250;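 active = inhibition above a per-plate cutoff, the plate's mean sample inhibition plus 3 SD, cut at about 24% in these data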
Numbers stand for hits.

How did O=C1NCCNC1c1ccccc1 (stereo unspecified) do in these assays?
M1 PAM parental: inactive; CHRM1 PAM: inactive; M1 ag: inactive; M1 antag: inactive; M1 ag parental: inactive; CHO-K1 Ca antag: inactive

Results for COc1ccc(NC2CCCN(C(=O)c3ccc4[nH]c(C)c(C)c4c3)C2)cc1 (stereo unspecified) ?
M1 PAM parental: inactive; CHRM1 PAM: inactive; M1 ag: inactive; M1 antag: inactive; M1 ag parental: inactive; CHO-K1 Ca antag: inactive

What do the screens show for `O=C(c1cn(-c2ccccc2)nc1-c1ccc(F)cc1)N1CCOCC1`?
M1 PAM parental: inactive; CHRM1 PAM: inactive; M1 ag: inactive; M1 antag: inactive; M1 ag parental: inactive; CHO-K1 Ca antag: inactive

Results for COC(=O)c1ccc(N2CCN(S(=O)(=O)c3ccc4ccccc4c3)CC2)c([N+](=O)[O-])c1 ?
M1 PAM parental: inactive; CHRM1 PAM: inactive; M1 ag: inactive; M1 antag: inactive; M1 ag parental: inactive; CHO-K1 Ca antag: 28

Results for CN1CCN(c2ncccc2S(=O)(=O)N2CCCCC2)CC1 ?
M1 PAM parental: inactive; CHRM1 PAM: inactive; M1 ag: inactive; M1 antag: 99; M1 ag parental: inactive; CHO-K1 Ca antag: inactive

Results for CC1CCN(C(=O)c2ccc(CSc3nc4ccncc4n3Cc3ccc(F)cc3)cc2)CC1 ?
M1 PAM parental: inactive; CHRM1 PAM: inactive; M1 ag: inactive; M1 antag: 38; M1 ag parental: inactive; CHO-K1 Ca antag: inactive

Results for Cc1sc2cc(-c3cccc([N+](=O)[O-])c3)c(-c3cccc([N+](=O)[O-])c3)c[n+]2c1C ?
M1 PAM parental: inactive; CHRM1 PAM: inactive; M1 ag: inactive; M1 antag: 32; M1 ag parental: inactive; CHO-K1 Ca antag: inactive

What do the screens show for `Cc1ccc(CN/C=C/C(=O)c2ccc(Br)cc2)cc1`?
M1 PAM parental: inactive; CHRM1 PAM: inactive; M1 ag: inactive; M1 antag: inactive; M1 ag parental: inactive; CHO-K1 Ca antag: inactive

How did Cc1ccc(NC(=O)C2CCN(c3ncnc4sc(C)c(C)c34)CC2)cc1S(=O)(=O)N(C)C do in these assays?
M1 PAM parental: inactive; CHRM1 PAM: inactive; M1 ag: inactive; M1 antag: inactive; M1 ag parental: inactive; CHO-K1 Ca antag: inactive

How did Cc1ccccc1C(=O)NCC(=O)OCCOc1ccc(C(C)C)c(C)c1 do in these assays?
M1 PAM parental: inactive; CHRM1 PAM: inactive; M1 ag: inactive; M1 antag: inactive; M1 ag parental: inactive; CHO-K1 Ca antag: inactive

What do the screens show for `CC(C)C(=O)Nc1ccc(Oc2ccc3c(c2)C(=O)NC3=O)cc1`?
M1 PAM parental: inactive; CHRM1 PAM: inactive; M1 ag: inactive; M1 antag: inactive; M1 ag parental: inactive; CHO-K1 Ca antag: inactive

What do the screens show for `COc1ccc(C(=O)Nc2ccccc2N2CCN(C(=O)c3ccccc3)CC2)cc1Br`?
M1 PAM parental: inactive; CHRM1 PAM: inactive; M1 ag: inactive; M1 antag: 35; M1 ag parental: inactive; CHO-K1 Ca antag: inactive

How did CN(/N=C/c1cc([N+](=O)[O-])ccc1O)c1ccccc1 do in these assays?
M1 PAM parental: inactive; CHRM1 PAM: inactive; M1 ag: inactive; M1 antag: inactive; M1 ag parental: inactive; CHO-K1 Ca antag: inactive

Results for O=C(CN1C(=O)C(=O)N(Cc2ccco2)C1=O)Nc1ccccc1 ?
M1 PAM parental: inactive; CHRM1 PAM: inactive; M1 ag: inactive; M1 antag: inactive; M1 ag parental: inactive; CHO-K1 Ca antag: inactive

How did CN(C)CCNC(=S)Nc1ccc(Cl)cc1 do in these assays?
M1 PAM parental: inactive; CHRM1 PAM: 25.1; M1 ag: inactive; M1 antag: inactive; M1 ag parental: inactive; CHO-K1 Ca antag: inactive

Results for Cc1ccccc1C(=O)NC1CC2CCCC(C1)N2Cc1ccc(Cl)cc1 (stereo unspecified) ?
M1 PAM parental: inactive; CHRM1 PAM: inactive; M1 ag: inactive; M1 antag: 54; M1 ag parental: inactive; CHO-K1 Ca antag: inactive

What do the screens show for `Cc1ccc(-n2c(C)cc(/C=C3\NC(=O)NC3=O)c2C)c(C)c1`?
M1 PAM parental: inactive; CHRM1 PAM: inactive; M1 ag: inactive; M1 antag: 31.6; M1 ag parental: inactive; CHO-K1 Ca antag: inactive

How did CCOC(=O)c1sc(NC(=O)CSc2nc3c(c(=O)n2-c2ccc(C)cc2)SCC3)c(C(=O)OCC)c1C do in these assays?
M1 PAM parental: inactive; CHRM1 PAM: inactive; M1 ag: inactive; M1 antag: inactive; M1 ag parental: inactive; CHO-K1 Ca antag: inactive

Results for CC(C)c1cc(CNC(=O)c2cc(COc3cncc(Cl)c3)on2)on1 ?
M1 PAM parental: inactive; CHRM1 PAM: inactive; M1 ag: inactive; M1 antag: inactive; M1 ag parental: 16; CHO-K1 Ca antag: inactive

How did O=C(CCCNC(=O)c1ccc(Cl)cc1)Nc1ncccc1O do in these assays?
M1 PAM parental: inactive; CHRM1 PAM: 26.3; M1 ag: inactive; M1 antag: inactive; M1 ag parental: inactive; CHO-K1 Ca antag: inactive

What do the screens show for `O=[N+]([O-])c1nccn1CCCCCCN1CCOCC1`?
M1 PAM parental: inactive; CHRM1 PAM: inactive; M1 ag: inactive; M1 antag: inactive; M1 ag parental: inactive; CHO-K1 Ca antag: inactive

Results for CCOc1ccc(CNC(=O)C2CCCN(S(=O)(=O)N3CC(C)CC(C)C3)C2)cc1OC (stereo unspecified) ?
M1 PAM parental: inactive; CHRM1 PAM: inactive; M1 ag: inactive; M1 antag: inactive; M1 ag parental: inactive; CHO-K1 Ca antag: inactive

How did COc1ccc([C@H]2C[C@@H](O)[C@H](n3cc(COC(=O)c4ccccc4)nn3)CN2C(=O)C2CCCCC2)cc1 do in these assays?
M1 PAM parental: inactive; CHRM1 PAM: inactive; M1 ag: inactive; M1 antag: inactive; M1 ag parental: inactive; CHO-K1 Ca antag: inactive

What do the screens show for `CC1Cn2c(nnc2-c2ccc(F)cc2)S1` (stereo unspecified)?
M1 PAM parental: inactive; CHRM1 PAM: inactive; M1 ag: inactive; M1 antag: inactive; M1 ag parental: inactive; CHO-K1 Ca antag: 26

Results for Cc1cc(N2CCN(c3ccccc3)CC2)nc2ccccc12 ?
M1 PAM parental: inactive; CHRM1 PAM: inactive; M1 ag: inactive; M1 antag: inactive; M1 ag parental: 23.9; CHO-K1 Ca antag: inactive

How did CC1CCc2nn(CC(=O)N3CCc4ccccc43)cc2C1 (stereo unspecified) do in these assays?
M1 PAM parental: inactive; CHRM1 PAM: inactive; M1 ag: inactive; M1 antag: 102; M1 ag parental: inactive; CHO-K1 Ca antag: inactive

How did C=CCN1C(=O)/C(=C/c2ccc(O)c(OC)c2)S/C1=N/c1nccs1 do in these assays?
M1 PAM parental: inactive; CHRM1 PAM: inactive; M1 ag: inactive; M1 antag: inactive; M1 ag parental: 17; CHO-K1 Ca antag: 24

How did CN(C)S(=O)(=O)c1cccc(C(=O)OCC(=O)Nc2sccc2C(N)=O)c1 do in these assays?
M1 PAM parental: inactive; CHRM1 PAM: inactive; M1 ag: inactive; M1 antag: 37.2; M1 ag parental: 20.9; CHO-K1 Ca antag: inactive

Results for CCOC(=O)C1CCCN(C(=S)Nc2cccc(Cl)c2)C1 (stereo unspecified) ?
M1 PAM parental: inactive; CHRM1 PAM: inactive; M1 ag: 74; M1 antag: 62; M1 ag parental: inactive; CHO-K1 Ca antag: inactive

What do the screens show for `COCCCNc1c2c3c(cccc3[nH]c1=O)C(=O)c1ccccc1-2`?
M1 PAM parental: inactive; CHRM1 PAM: inactive; M1 ag: 263.6; M1 antag: 70.6; M1 ag parental: 285.2; CHO-K1 Ca antag: 56.5

Compound activity from PubChem BioAssay.
